Measurements taken from PubChem BioAssay (NCI).
About 83,000 compounds went through this panel and 20% of them were active in at least one assay; those are over-represented in the sample as a whole.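 The test compound was applied at a single concentration to cells in 96-well plates for 48 hours, and percent growth was recorded.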 Calls of active or inactive are those of the source. How the source made its calls: active means growth percent below 10; inactive means the rest.

Key:
Test in all cases: NCI-60 one-dose screen, 48 h (100 = growth as untreated, 0 = no growth, -100 = all killed)
Conditions in all cases: 10 µM unless noted
T-47D breast = tested on: T-47D breast
BT-549 breast = tested on: BT-549 breast
MDA-MB-435 melanoma = tested on: MDA-MB-435 melanoma
SW-620 colon = tested on: SW-620 colon
MCF7 breast = tested on: MCF7 breast
HCT-116 colon = tested on: HCT-116 colon
KM12 colon = tested on: KM12 colon
HCC-2998 colon = tested on: HCC-2998 colon

Measured: growth

O=C(CCc1nnc(CN(c2ccccc2)c2ccccc2)o1)c1nc2ccccc2[nH]1
inactive: T-47D breast 74.4% | BT-549 breast 84.8% | MDA-MB-435 melanoma 94.3% | SW-620 colon 103% | MCF7 breast 76% | HCT-116 colon 73.6% | KM12 colon 99.8%

Cn1c(-c2c(N)n(Cc3cccnc3)c3nc(C#N)c(C#N)nc23)nc2ccccc21
inactive: T-47D breast 92.1% | BT-549 breast 115% | MDA-MB-435 melanoma 89.3% | SW-620 colon 95.3% | MCF7 breast 103% | HCT-116 colon 44.5% | KM12 colon 82.8%

COc1ccc(-c2cc(-c3cc(OC)c(OC)c(OC)c3)c(C#N)c(N3CCOCC3)n2)cc1O
inactive: T-47D breast 78.3% | BT-549 breast 48.3% | MDA-MB-435 melanoma 28.3% | SW-620 colon 23.1% | MCF7 breast 36.2% | HCT-116 colon 49.1% | KM12 colon 17.4%

N=C1CCC(=N)c2c1c(O)c1ccccc1c2O
inactive: T-47D breast 89.5% | BT-549 breast 97.1% | MDA-MB-435 melanoma 114% | SW-620 colon 101% | MCF7 breast 138% | HCT-116 colon 101% | KM12 colon 96.8%

COc1cccc(-c2nc3sccn3c2-c2ccnc(NCCNS(=O)(=O)c3cccc(F)c3)c2)c1
inactive: MDA-MB-435 melanoma 43.8% | SW-620 colon 51.9% | MCF7 breast 37.7% | HCT-116 colon 24.5% | KM12 colon 27.3%
active: T-47D breast -2.17% | BT-549 breast -6.02%

CNc1ccc(NC)c2c1C(=O)c1ccccc1C2=O
inactive: T-47D breast 37.3% | BT-549 breast 75.7% | MDA-MB-435 melanoma 110% | SW-620 colon 92.4% | MCF7 breast 16% | HCT-116 colon 78% | KM12 colon 64.4%

Cc1ccc(Cl)cc1NC(=O)c1cc2ccccc2cc1O
active: T-47D breast -12.1% | BT-549 breast -15.6% | MDA-MB-435 melanoma -7.31% | SW-620 colon -1.12% | MCF7 breast -21.5% | HCT-116 colon -10.7% | KM12 colon -29.4%

CCN(CC)c1ccc(C(=O)c2ccc(N(CC)CC)cc2)cc1
active: BT-549 breast 4.9% | MDA-MB-435 melanoma 0.459%
inactive: T-47D breast 20.1% | SW-620 colon 26.4% | MCF7 breast 13.5% | HCT-116 colon 10.2% | KM12 colon 25.1%

COc1cc(-c2nn(-c3ccccc3)cc2-c2ccnc(NCCNS(=O)(=O)c3ccc(Cl)cc3)n2)ccc1Cl
active: T-47D breast 4.68%
inactive: BT-549 breast 16.6% | MDA-MB-435 melanoma 28.2% | SW-620 colon 51.1% | MCF7 breast 18% | HCT-116 colon 14.3% | KM12 colon 20.8%

CN(C)CCC=C1c2ccccc2C(C)(C)c2ccccc21
inactive: T-47D breast 81% | BT-549 breast 94.5% | MDA-MB-435 melanoma 66.9% | SW-620 colon 86% | MCF7 breast 81.2% | HCT-116 colon 53.1% | KM12 colon 76.9%

COc1cc(N2C(=O)c3nccnc3C2=O)cc(OC)c1OC
inactive: T-47D breast 96.9% | BT-549 breast 95.2% | MDA-MB-435 melanoma 107% | SW-620 colon 104% | MCF7 breast 95.7% | HCT-116 colon 103% | KM12 colon 110%

COc1ccc(C(=O)Nn2c(NCC(=O)N3c4ccccc4Sc4ccccc43)nnc2-c2ccc(O)cc2)cc1
inactive: T-47D breast 106% | BT-549 breast 96.5% | MDA-MB-435 melanoma 102% | SW-620 colon 104% | MCF7 breast 111% | HCT-116 colon 101% | KM12 colon 109%

O=C1c2cccc(NCCN=Cc3cc([N+](=O)[O-])ccc3O)c2C(=O)c2c(NCCN=Cc3cc([N+](=O)[O-])ccc3O)cccc21
inactive: T-47D breast 75.8% | BT-549 breast 107% | MDA-MB-435 melanoma 99.3% | SW-620 colon 29.8% | MCF7 breast 20.8% | HCT-116 colon 33.3% | KM12 colon 46.8%

Cc1ccc2c(c1)Sc1c(ccc3ccccc13)N2
inactive: T-47D breast 47.2% | BT-549 breast 81.2% | MDA-MB-435 melanoma 81.6% | SW-620 colon 73.7% | MCF7 breast 56.5% | HCT-116 colon 29.1% | KM12 colon 55.1%

N#C/C(=C/C=C/c1cccc(Cl)c1)S(=O)c1ccccc1 (stereo not given)
active: T-47D breast -47.2% | BT-549 breast -69.3% | MDA-MB-435 melanoma -35.4% | SW-620 colon -58.9% | MCF7 breast -52.5% | HCT-116 colon -86.3% | KM12 colon -47.7%

CCOC(=O)c1csc(NC(=O)COc2cccc(/C=C3\Oc4cc(OC)ccc4C3=O)c2)n1
inactive: T-47D breast 68.9% | BT-549 breast 84.7% | MDA-MB-435 melanoma 90.5% | SW-620 colon 108% | MCF7 breast 81.1% | HCT-116 colon 90.7% | KM12 colon 83.9%

COc1cc(C2CC(c3ccc(Nc4ccnc5cc(Cl)ccc45)cc3)=NN2C=O)cc(OC)c1OC (stereo not given)
inactive: T-47D breast 83.2% | BT-549 breast 37% | MDA-MB-435 melanoma 30.5% | SW-620 colon 84% | MCF7 breast 46.3% | HCT-116 colon 13.5% | KM12 colon 68%

C[n+]1cc2c3c(ccc2c2ccc4cc5c(cc4c21)OCO5)OCO3
active: T-47D breast -78.2% | BT-549 breast -91.7% | MDA-MB-435 melanoma -85.8% | SW-620 colon -67.3% | MCF7 breast -72.5% | HCT-116 colon -89.2% | KM12 colon -78.5%

O=C1/C(=C/c2ccc(Br)cc2)C=C(c2ccccc2)N1CCc1ccccc1
inactive: BT-549 breast 74.5% | MDA-MB-435 melanoma 63.2% | SW-620 colon 70.2% | MCF7 breast 55.2% | HCT-116 colon 22.7% | HCC-2998 colon 70.1% | KM12 colon 87.9%

N/C(=N/N=C/c1ccccc1)N/N=C\c1ccccc1
active: MDA-MB-435 melanoma -3.26%
inactive: T-47D breast 37.6% | SW-620 colon 33.5% | MCF7 breast 31.6% | HCT-116 colon 35.9% | KM12 colon 35%

CC1(C)CC(=O)CC2(C1)N=C(N)Nc1nc3ccccc3n12 (stereo not given)
inactive: T-47D breast 106% | MDA-MB-435 melanoma 104% | SW-620 colon 109% | MCF7 breast 89.4% | HCT-116 colon 96.8% | KM12 colon 108%

COc1ccc(Cl)cc1NC(=O)C(Br)C(Br)C(=O)O (stereo not given)
inactive: T-47D breast 19.9% | MDA-MB-435 melanoma 34.2% | MCF7 breast 23.8% | HCC-2998 colon 38.6% | KM12 colon 83.2%
active: SW-620 colon 8.71% | HCT-116 colon 8.19%

CCOC(CN=Cc1cc(C)c2[nH]c3ccccc3c2c1C)OCC
inactive: T-47D breast 94.4% | BT-549 breast 83.2% | MDA-MB-435 melanoma 97.8% | SW-620 colon 99.1% | MCF7 breast 88.9% | HCT-116 colon 94.4% | KM12 colon 106%

O=C(c1ccccc1)N1N=C(c2ccccc2)CC1c1nnc2n(Cc3ccccc3)c(=O)c3c4c(sc3n12)CCCC4 (stereo not given)
inactive: BT-549 breast 115% | MDA-MB-435 melanoma 97.9% | SW-620 colon 105% | MCF7 breast 96.4% | HCT-116 colon 95.1% | HCC-2998 colon 125% | KM12 colon 82.4%

O=C(N/N=C/c1ccncc1)c1ccc(C(F)(F)F)nc1Nc1cccc(C(F)(F)F)c1
active: MCF7 breast -14.5%
inactive: T-47D breast 25.6% | BT-549 breast 23.8% | MDA-MB-435 melanoma 36.4% | SW-620 colon 14.8% | HCT-116 colon 11.1% | KM12 colon 20.9%

N#Cc1nc(C#N)c(Sc2ccccc2)c(Sc2ccccc2)c1Sc1ccccc1
active: T-47D breast -71.7% | MDA-MB-435 melanoma -14.2% | SW-620 colon -67.2% | MCF7 breast -72.1% | HCT-116 colon -30.7% | HCC-2998 colon -85.4% | KM12 colon -85.2%

COc1ccc(C2C(c3nn[nH]n3)=C(N)Oc3c2ccc2ccccc32)cc1 (stereo not given)
inactive: T-47D breast 64.4% | BT-549 breast 72% | SW-620 colon 29.3% | MCF7 breast 33.1% | HCT-116 colon 55.7% | KM12 colon 50.2%
active: MDA-MB-435 melanoma -26.6%

C[n+]1cccc(CC(=O)NO)c1
inactive: T-47D breast 79% | BT-549 breast 103% | MDA-MB-435 melanoma 107% | SW-620 colon 105% | MCF7 breast 96.4% | HCT-116 colon 104% | KM12 colon 107%

CN(C)CCCn1c(=O)c2ccccc2c2ccccc21
inactive: T-47D breast 87.9% | BT-549 breast 103% | MDA-MB-435 melanoma 89% | SW-620 colon 42.8% | MCF7 breast 58.4% | HCT-116 colon 26.5% | KM12 colon 75.8%

COc1ccc(C(=NN=C(N)N)c2ccc(OC)cc2)cc1
inactive: BT-549 breast 30.6% | SW-620 colon 25.3% | HCT-116 colon 21.5% | KM12 colon 21.2%
active: T-47D breast 8.87% | MDA-MB-435 melanoma -35.2% | MCF7 breast 5.47%

COc1ccc(NC(=O)CSc2nnc(-c3cc(-c4ccccc4)nc4ccccc34)n2-c2ccccc2)cc1
inactive: T-47D breast 78.4% | MDA-MB-435 melanoma 99.2% | SW-620 colon 101% | MCF7 breast 89.1% | HCT-116 colon 92.6% | HCC-2998 colon 107% | KM12 colon 98.1%

C[C@H]1[C@H]2[C@H]3CC[C@@H]4[C@@]5(C)C/C(=C/c6ccco6)C(=O)C(C)(C)[C@@H]5CC[C@@]4(C)[C@]3(C)CC[C@]23CO[C@]1(C)[C@@H](C(=O)/C=C\c1ccco1)C3
inactive: T-47D breast 80.3% | BT-549 breast 111% | MDA-MB-435 melanoma 43.4% | SW-620 colon 99.3% | MCF7 breast 88.8% | HCT-116 colon 101% | KM12 colon 99.8%

NC(N)=NN=C(c1ccccc1)c1ccccc1
active: MDA-MB-435 melanoma -23.8%
inactive: T-47D breast 12.2% | BT-549 breast 44.1% | SW-620 colon 28.1% | MCF7 breast 16.3% | HCT-116 colon 29% | KM12 colon 32.5%

O=C(O)c1ccc2c(c1Cl)C(=O)c1ccccc1C2=O
inactive: BT-549 breast 116% | MDA-MB-435 melanoma 78.3% | SW-620 colon 107% | MCF7 breast 94% | HCT-116 colon 93.2% | HCC-2998 colon 104% | KM12 colon 107%

C[C@H](NC(=O)[C@@H]1CSSC[C@@H](NC(=O)c2nc3ccccc3cc2O)C(=O)NCC(=O)N1C)c1ccccc1
inactive: BT-549 breast 44.3% | MDA-MB-435 melanoma 23.9% | HCT-116 colon 12.8% | HCC-2998 colon 55.1% | KM12 colon 19.8%
active: SW-620 colon -35.4% | MCF7 breast -2.09%

O=c1oc2ccccc2c(Cl)c1Cl
inactive: T-47D breast 43.1% | MDA-MB-435 melanoma 52% | SW-620 colon 48.9% | MCF7 breast 34% | HCT-116 colon 32.5% | HCC-2998 colon 93.1% | KM12 colon 83.6%
